JMJD2A Tudor inh = qHTS Assay for Inhibitors of JMJD2A-Tudor Domain | Lysine-specific demethylase 4A (Homo sapiens), O75164 | AlphaScreen JMJD2A-Tudor / H3K4me3 peptide binding | Potency, µM (top dose mostly 114 µM), for inactives: top-dose activity change, negative = inhibition, hits mostly inhibitors | 390,000 compounds, 4.4% hits | AID 504339, 2011; note: potency is the fitted concentration of half-maximal effect; % is set by controls: 0 for no effect and ±100 for the full control effect; nearly all actives have a fitted effect of over 50% in size
CtBP-E1A inh = qHTS Assay for Inhibitors of the CtBP/E1A Interaction | AlphaScreen GST-E1A/His-CtBP binding, 1536-well; active compounds read low | activity change, % (concentration not given with the values) | 340,000 compounds, 0.49% hits | AID 651724, 2012; in the data active = activity change below about -65%; inconclusive = mostly about -30% to -63%; note: % is set by controls: 0 for no effect and ±100 for the full control effect
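Steps: dispense buffer (Tris pH 8.0, NaCl 300 mM, TCEP 1 mM, BSA, Tween 20); add 5X protein mix (GST-E1A, His-CtBP, 125 nM each); pin 23 nL compound; 2 h at 37 °C, dark; add 5X beads (50 ug/mL); 1 h; read.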
Six1-Eya2 inh = qHTS Assay for Inhibitors of the Six1/Eya2 Interaction. 360,000 compounds, 0.56% hits. activity change, % (no concentration beside the values). Homeobox protein SIX1 (Homo sapiens) + Protein phosphatase EYA2 (Homo sapiens), …. AID 651725, 2012. AlphaScreen GST-Six1/His-Eya2 binding, biochemical; active compounds read low; in the data active = activity change below about -65%; inconclusive = mostly about -30% to -63%; note: % is set by controls: 0 for no effect and ±100 for the full control effect
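Six1/Eya2 binding was read as AlphaScreen signal after compounds were pinned into GST-Six1 plus His-tagged Eya2 (5X stock 250/500 nM) in pH 8.0 Tris/NaCl/TCEP buffer, beads added, then incubated 1 h, 37 C, dark.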
HP1b binding inh = HTS for Inhibitors of HP1-beta Chromodomain Interactions with Methylated Histone Tails | Chromobox protein homolog 1 (Homo sapiens), P83916 | AlphaScreen HP1-beta / biotin-H3K9me3 peptide binding | 390,000 compounds, 0.56% hits | Potency, µM (top dose mostly 114 µM), for inactives: at the top dose activity change, negative = inhibition, hits mostly inhibitors | AID 540317, 2011; note: potency is the fitted concentration of half-maximal effect; nearly all actives have a fitted effect of over 70% in size
Target sequence (P83916 whole entry, looked up): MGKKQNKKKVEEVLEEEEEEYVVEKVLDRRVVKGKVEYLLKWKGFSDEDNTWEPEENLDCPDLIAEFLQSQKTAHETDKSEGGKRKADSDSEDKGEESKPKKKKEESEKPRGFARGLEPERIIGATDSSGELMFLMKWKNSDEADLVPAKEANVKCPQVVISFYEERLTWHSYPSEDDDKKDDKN
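HP1-beta protein (50 nM final) preincubated 30 min at room temperature with biotinylated H3(1-18)K9me3 peptide (50 nM) in PBS pH 7.4, 0.01% Tween-20, then compound added for 30 min. AlphaScreen streptavidin donor/nickel chelate acceptor beads (10 ug/mL final), 30 min dark, luminescence read.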
G9a block = qHTS Assay for Inhibitors of Histone Lysine Methyltransferase G9a. Histone-lysine N-methyltransferase EHMT2 (Homo sapiens), Q96KQ7. G9a H3K9 monomethylation, AlphaScreen, 2 h. Potency, µM (top dose mostly 102 µM), inactives show at the top dose activity, negative = inhibition, most hits filed as inhibitors. 350,000 compounds, 8.8% hits; note: potency is the fitted concentration of half-maximal effect; % is set by controls: 0 for no effect and ±100 for the full control effect; nearly all actives have a fitted effect of over 75% in size
Target sequence (Q96KQ7 913-1193 limits assumed): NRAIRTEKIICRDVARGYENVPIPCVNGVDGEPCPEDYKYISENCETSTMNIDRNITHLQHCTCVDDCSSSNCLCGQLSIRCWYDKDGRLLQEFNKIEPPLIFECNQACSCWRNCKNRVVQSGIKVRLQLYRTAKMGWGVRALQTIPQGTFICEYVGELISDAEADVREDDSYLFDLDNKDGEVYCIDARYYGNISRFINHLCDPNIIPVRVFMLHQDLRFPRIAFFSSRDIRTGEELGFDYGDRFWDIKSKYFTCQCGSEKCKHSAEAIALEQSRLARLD
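Signal arises when biotinylated H3K9 peptide, once monomethylated, bridges streptavidin donor and antibody-captured acceptor beads. Enzyme at 20 nM was preincubated 15 min with test compounds; peptide 500 nM and SAM 20 uM then reacted for 2 h.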
BAZ2B block = qHTS Assay for Inhibitors of BAZ2B; Bromodomain adjacent to zinc finger domain protein 2B (Homo sapiens), Q9UIF8; AlphaScreen BAZ2B-H3K14Ac peptide displacement; Potency, µM (series often up to 114 µM), without a hit: at the highest dose activity change, negative = inhibition, usual class: inhibitors; 360,000 compounds, 4.4% hits; note: potency is the fitted concentration of half-maximal effect; % is set by controls: 0 for no effect and ±100 for the full control effect; nearly all actives have a fitted effect of over 60% in size
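BAZ2B (50 nM) with biotin-H3(5-23)K14Ac peptide (50 nM) in PBS pH 7.4, 0.01% Tween-20, preformed 30 min, then compound 30 min at room temperature; top concentration 110uM. AlphaScreen streptavidin donor/nickel chelate acceptor beads (10 ug/mL final), 20 min dark, signal read.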
Numbers without * were called inactive; ? = inconclusive; . = no result shown; [ ] = another dose, or the depositor's remark. Hits are enriched below; roughly 10% of the tested compounds scored in any of these assays. Unless noted, calls come from the whole dose curve; as a rule, active = well fitted inhibition curve with a large enough effect; inconclusive = small, poorly fitted or top-dose-only effect; inactive = no such curve, though single readings can be large or run the other way.

SMILES | JMJD2A Tudor inh | CtBP-E1A inh | Six1-Eya2 inh | HP1b binding inh | G9a block | BAZ2B block
COc1cc(/C=C(\C#N)c2nnc(N3CCOCC3)n2-c2ccccc2)ccc1O | -13% | . | -1 | 21% | ? | -2%
CCOc1ccccc1NC(=O)C1CCN(S(=O)(=O)c2ccc3[nH]c4c(c3c2)CCCCC4)CC1 | -19% | . | . | 24% | -40%[59 µM] | -11%
Cc1nc2c(-c3ccccc3)c(C)nn2c(C)c1CCC(=O)NCc1ccc(Cl)cc1 | 15% | . | . | 38% | 8%[59 µM] | 0%
COc1ccccc1/C=C/C(=O)c1ccccc1 | 67% | . | 2 | 70% | 6%[0.501 µM] | 3%
O=C(O)C(Cc1c[nH]c2ccccc12)NS(=O)(=O)c1cccc(Cl)c1Cl (stereo not given) | -11% | . | 8 | 16% | -18% | 89µM*
COc1ccc(C=C2C(=O)c3ccccc3C2=O)cc1O | ? | 3 | 4 | ? | 13µM* | 10µM*
COc1ccccc1N1CCN(C(=O)COc2ccc(C)cc2Br)CC1 | -16% | -2 | -3 | 15% | ? | -32%
Cc1ccc2c(c1)N(CCC(=O)NCCCN1CCCC1)C(=O)C(C)O2 (stereo not given) | -6% | -22 | -6 | 1% | 29% | 7%
Cc1cccc(OCCNC(=O)CCNS(=O)(=O)c2ccc3ccccc3c2)c1 | -8% | 1 | -1 | 31% | -5%[2.33 µM] | 0%
CCCCN(C)S(=O)(=O)c1ccc(C(=O)N(CCN(C)C)c2nc3ccc(C)cc3s2)cc1 | ? | . | -4 | 3% | 40µM* | ?
COc1cc(N=Cc2c(CO)cnc(C)c2O)cc(OC)c1OC | ? | . | -3 | 39% | -8% | -27%
NCCSC1CC(=O)N(Cc2ccc(F)cc2)C1=O (stereo not given) | 2% | 9 | -1 | 36% | 40µM* | -5%
CCn1c(SCC(=O)c2ccccc2)nnc1-c1cccnc1 | -13% | 9 | 0 | 23% | -8% | -17%
C[C@@H]1NC(=O)c2cc([N+](=O)[O-])cc(I)c2NCCCC[C@@H](C(N)=O)NC(=O)[C@H](CCC(=O)O)NC1=O | -17% | . | ? | 10% | 40µM* | -33%
Cc1ccc(NS(=O)(=O)c2ccc3c(c2)CCCN3C(=O)C2CCC2)c(C)c1 | -23% | . | . | 16%[57 µM] | 9%[59 µM] | 3%
O=C(O)CCn1cc(/C=C\C(=O)c2ccc(Cl)cc2)c(-c2cccc(Br)c2)n1 | -27% | 0 | -5 | -6% | 2%[59 µM] | ?
CCC1Nc2ncnc(N3CCCCC3)c2N(Cc2ccc(Cl)cc2)C1=O (stereo not given) | ? | 1 | 4 | 56% | . | .
CCc1c(N)nc(N)nc1Nc1ccccc1C | -10% | 0 | 0 | 30% | . | .
Cc1cc(-n2c(C)cc(C(=O)CCl)c2C)no1 | -22% | 0 | 0 | 42% | 50µM* | .
O=C(Cc1ccc(S(=O)(=O)N2CCCCC2)s1)Nc1ccc(F)c(F)c1 | -5% | 11 | -12 | 34% | 29%[59 µM] | 9%
CC(/C=C/c1ccccc1)=N\NC(N)=S | -22%[57.1 µM] | 4 | -9 | ? | ? | ?
O=C1OCc2cccc([N+](=O)[O-])c21 | -21% | 8 | 12 | 13% | -2% | 2%
Clc1ccc(CO/N=C2\CCCc3nonc32)cc1 | 71µM* | 4 | 44 | 81% | 111% | 144%
Cc1ccc2ncc(C(=O)Nc3cccc(C(F)(F)F)c3)c(=O)n2c1 | -15% | . | . | 34% | 11%[59 µM] | 0%
Cc1onc(-c2ccccc2)c1C(=O)NNC(=S)NC(=O)/C=C/c1cccs1 | -22% | -21 | -18 | 2% | 13µM* | 7%
SMILES | JMJD2A Tudor inh | CtBP-E1A inh | Six1-Eya2 inh | HP1b binding inh | G9a block | BAZ2B block
CCOC(=O)C1CCCN(C(=O)c2ccc3c(=O)n(CCOC)c(=S)[nH]c3c2)C1 (stereo not given) | ? | 9 | 3 | 35% | ? | -6%
COc1cc(C)c2sc3ccccc3c(=O)c2c1NCCN(C)C | . | -26 | -75* | . | . | .
CC(C)(C)n1c(O)c2ccc(C(=O)N=NC(=O)c3ccccc3)cc2c1O | 0% | 17 | 4 | 42% | 37% | -27%
Cc1nc(N2CCN(C)CC2)c2sc(=S)n(C)c2n1 | -4% | -7 | 1 | 33% | -3% | 5%
Cc1ccccc1-n1c(SCC(=O)c2cc(C)n(C)c2C)nnc1-c1ccncc1 | -27%[57.1 µM] | -1 | -7 | 1% | 71µM* | ?
O=c1[nH][nH]c(C(F)(F)F)c1C=NCc1cccs1 | -7% | . | 1 | 30% | 2% | -9%
CC1CCc2c(C(=O)NCc3ccco3)csc2C1 (stereo not given) | -6% | 0 | -11 | 22% | 56µM* | -37%
O=c1c2c3c(sc2nc(NCCO)n1CCc1ccccc1)CCCCC3 | ? | -5 | -12 | ? | 56µM* | ?
CC1(C)CC(=O)C(CC2CCCCC2=O)C(=O)C1 (stereo not given) | -20% | -3 | -10 | 36% | 31%[59 µM] | 1%
N#Cc1ccc(NCC(=O)Nc2ccc(S(=O)(=O)N3CCCCC3)cc2)cc1 | -16% | 1 | -2 | 26% | -6%[12.7 µM] | -4%
O=[N+]([O-])c1ccccc1/C=N/N1CCN(c2ccc(Cl)cc2)CC1 | ? | -21 | ? | ? | 18µM* | 14µM*
CCOC(=O)c1c(-c2cccs2)csc1NC(=O)c1ccncc1 | -5% | 7 | 3 | 35% | 19%[2.33 µM] | 13%
Cc1cccc(N2CCN(C(=O)c3cc4ccc5cccnc5c4[nH]3)CC2C)c1 (stereo not given) | 28µM* | . | . | -14% | ? | 28µM*
CCc1ccccc1NC(=O)[C@@H](c1ccccc1)N1Cc2ccccc2C1=O | -11% | . | . | 23% | 8%[59 µM] | -13%
O=C(NNc1cccc(Cl)n1)c1ccc(Cl)cc1Cl | 5% | 3 | 4 | 47% | 4%[59 µM] | 9%
CCCSc1ncc(Cl)c(C(=O)Nc2nc3ccc(OCC)cc3s2)n1 | -5% | . | . | 53% | 0%[59 µM] | -1%
CCOc1ccc(N2CC(C(=O)Nc3nnc(SCCOC)s3)CC2=O)cc1 (stereo not given) | -16% | -2 | 4 | 1% | 71µM* | -1%
